Test systems include RPMI-8226 leukemia; OVCAR-8 ovarian; OVCAR-5 ovarian; OVCAR-4 ovarian; SK-OV-3 ovarian; IGROV1 ovarian; OVCAR-3 ovarian; HS 578T breast; NCI/ADR-RES ovarian; T-47D breast; MDA-MB-435 melanoma; SW-620 colon; MCF7 breast; HCT-116 colon; HCC-2998 colon; KM12 colon; BT-549 breast.
Test in all cases: NCI-60 one-dose screen, 48 h (100 = growth as untreated, 0 = no growth, -100 = all killed)
What all share (details): 10 µM

About 83,000 compounds went through this panel and 20% of them were active in at least one assay; those are over-represented in the sample as a whole.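 Single-concentration screen, 48 h exposure, 96-well plates. Endpoint: percent growth. Below 10 = active.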 Values without a mark were called inactive. The source made the active and inactive calls.

`CCN1CCC(CCOC)(CN2c3ccccc3Sc3ccc(Cl)cc32)C1` (stereo unspecified): the growth with RPMI-8226 leukemia was 47.4%; with OVCAR-8 ovarian, 73.7%; in the test on OVCAR-5 ovarian, 54.4%; in the test with OVCAR-4 ovarian, 46.3%; with SK-OV-3 ovarian it was 78.7%; with IGROV1 ovarian it was 30.7%. Besides, the growth in the test on OVCAR-3 ovarian was 64.8%; in the test on HS 578T breast, 51.5%; in the test with NCI/ADR-RES ovarian it was 75.8%; with T-47D breast, 70.5%; with MDA-MB-435 melanoma, 10.9%; in the test with SW-620 colon, 54%. Further, the growth with MCF7 breast was 22.9%; in the test with HCT-116 colon, 28.8%; in the test with HCC-2998 colon it was 40.5%; in the test with KM12 colon, 29.8%.
For `Cn1c(N)c(N=Nc2ccc(S(=O)(=O)Nc3nccs3)cc2)c(=O)n(C)c1=O`, the growth in the test with RPMI-8226 leukemia is 100%; in the test on OVCAR-8 ovarian, 100%; in the test with OVCAR-5 ovarian, 115%; with OVCAR-4 ovarian it was 106%; with SK-OV-3 ovarian, 103%; with IGROV1 ovarian it was 91.2%. Also, the growth in the test with OVCAR-3 ovarian is 103%; in the test with HS 578T breast, 106%; in the test on NCI/ADR-RES ovarian, 96%; in the test on T-47D breast, -10.2% (active); with MDA-MB-435 melanoma, 101%; in the test with SW-620 colon it was 99%. Also, the growth in the test on MCF7 breast was 101%; in the test on HCT-116 colon, 109%; with HCC-2998 colon, 95.9%; with KM12 colon, 104%.
Regarding `Cc1cc(C)c(CCc2cc(C)c(C)cc2C)cc1C`, the growth in the test with RPMI-8226 leukemia is 102%; in the test with OVCAR-8 ovarian it was 102%; in the test on OVCAR-5 ovarian, 103%; in the test with OVCAR-4 ovarian it was 92.9%; in the test on SK-OV-3 ovarian, 114%; with IGROV1 ovarian it was 111%. Also, the growth with OVCAR-3 ovarian is 114%; in the test on HS 578T breast it was 108%; with NCI/ADR-RES ovarian it was 107%; in the test on T-47D breast it was 114%; in the test on MDA-MB-435 melanoma, 98%; in the test with MCF7 breast, 105%. Also, the growth is 106% in the test on HCT-116 colon, 101% with HCC-2998 colon and 106% in the test on KM12 colon.
Consider `CN(C)CCNC(=O)c1cccn2c(=O)c3cc4ccccc4cc3nc12`, for which the growth was -29.2% (active) with RPMI-8226 leukemia; -9.49% (active) with OVCAR-8 ovarian; 29.6% with OVCAR-5 ovarian; -3.24% (active) with OVCAR-4 ovarian; 19.5% in the test with SK-OV-3 ovarian; 19.3% with IGROV1 ovarian. In addition, the growth with OVCAR-3 ovarian was -15.3% (active); in the test on HS 578T breast, -14.5% (active); in the test on NCI/ADR-RES ovarian, 5.94% (active); with T-47D breast, 5.57% (active); in the test on MDA-MB-435 melanoma, -68.6% (active); in the test with SW-620 colon it was -11.9% (active). For the same molecule, the growth in the test on MCF7 breast is 4.71% (active); with HCT-116 colon, -41% (active); in the test with KM12 colon, -10.2% (active).
Take `CC[C@H]1CCC/C=C/[C@@H]2C[C@H](O)C[C@H]2[C@H](O)/C=C/C(=O)O1`: the growth was -3.82% (active) in the test on RPMI-8226 leukemia; 0.0361% (active) with OVCAR-8 ovarian; 7.93% (active) in the test on OVCAR-5 ovarian; 29% in the test on OVCAR-4 ovarian; 21.3% in the test with SK-OV-3 ovarian; -2.68% (active) with IGROV1 ovarian. The growth was -58.5% (active) in the test on OVCAR-3 ovarian; 13.7% in the test on HS 578T breast; 2.15% (active) in the test on NCI/ADR-RES ovarian; -81.1% (active) in the test with T-47D breast; 5.71% (active) in the test on MDA-MB-435 melanoma; -69% (active) in the test with SW-620 colon. In addition, the growth with MCF7 breast was -73% (active); in the test with HCT-116 colon it was -67.8% (active); in the test with HCC-2998 colon it was -65.8% (active); with KM12 colon, -70.5% (active).
With `CS(=O)(=O)Nc1ccc(Nc2c3ccccc3nc3cc(N)ccc23)cc1`, the growth in the test with RPMI-8226 leukemia was 21.6%; in the test with OVCAR-8 ovarian, 24.8%; with OVCAR-5 ovarian it was 56.6%; with OVCAR-4 ovarian, 43.2%; with SK-OV-3 ovarian, 32%; in the test on IGROV1 ovarian it was 37.5%. Further, the growth in the test on OVCAR-3 ovarian was 15.3%; in the test with HS 578T breast, 23.7%; with NCI/ADR-RES ovarian, 96.5%; in the test on T-47D breast it was -14.5% (active); with MDA-MB-435 melanoma it was 53.6%; in the test on SW-620 colon, 39.8%. Also, the growth in the test with MCF7 breast is 6.57% (active); in the test with HCT-116 colon, 28%; with HCC-2998 colon it was 35.2%; with KM12 colon, 5.56% (active).
Regarding `CC(=O)O[C@]1(C)CC[C@H]2[C@H](CNCCc3ccc(Cl)cc3)C(=O)O[C@@H]2C2=C(C)C(=O)C[C@H]21`, the growth in the test on RPMI-8226 leukemia is 64.7%; with OVCAR-8 ovarian, 93.1%; in the test on OVCAR-5 ovarian it was 100%; in the test with OVCAR-4 ovarian, 87.4%; in the test with SK-OV-3 ovarian it was 101%; in the test on IGROV1 ovarian it was 97.5%. Besides, the growth in the test on OVCAR-3 ovarian is 99.2%; in the test with HS 578T breast, 150%; with NCI/ADR-RES ovarian, 109%; in the test on BT-549 breast, 108%; in the test on MDA-MB-435 melanoma it was 88%; with SW-620 colon it was 82%. The growth in the test on MCF7 breast is 68.4%; in the test on HCT-116 colon, 83.9%; in the test with HCC-2998 colon, 94.6%.
With `O=C(O)CC(Cl)C(Cl)CC(=O)O` (stereo unspecified), the growth with RPMI-8226 leukemia is 99.2%; in the test on OVCAR-8 ovarian, 102%; in the test on OVCAR-5 ovarian, 106%; in the test on OVCAR-4 ovarian, 104%; in the test on SK-OV-3 ovarian, 98.1%; in the test on IGROV1 ovarian, 106%. For the same molecule, the growth is 106% with OVCAR-3 ovarian; 115% with HS 578T breast; 102% in the test on NCI/ADR-RES ovarian; 97.5% with BT-549 breast; 93.8% in the test with MDA-MB-435 melanoma; 103% in the test with SW-620 colon. Also, the growth was 105% in the test on MCF7 breast, 111% in the test on HCT-116 colon, 110% with HCC-2998 colon and 101% in the test on KM12 colon.
`NC1(C(=O)O)CSSC1`: the growth is 100% with RPMI-8226 leukemia; 40.7% in the test on OVCAR-8 ovarian; 113% with OVCAR-5 ovarian; 76.8% with OVCAR-4 ovarian; 108% with SK-OV-3 ovarian; 90% in the test with IGROV1 ovarian. The growth with OVCAR-3 ovarian was 93%; in the test on HS 578T breast it was 53.6%; in the test on NCI/ADR-RES ovarian it was 59.8%; in the test on BT-549 breast, 85.4%; in the test on MDA-MB-435 melanoma it was 89.4%; in the test with SW-620 colon, 99.4%. Besides, the growth in the test on MCF7 breast is 43.4%; with HCT-116 colon it was 83.1%; in the test on HCC-2998 colon, 118%; with KM12 colon it was 93.4%.
Regarding `O=C(/C(=C/c1ccccc1)CN1CCCCC1)c1ccccc1`, the growth in the test on RPMI-8226 leukemia was -6.34% (active); in the test with OVCAR-8 ovarian it was 11%; in the test with OVCAR-5 ovarian, -66.5% (active); in the test with OVCAR-4 ovarian, 12%; in the test with SK-OV-3 ovarian, 31%; in the test on IGROV1 ovarian, -7.89% (active). Further, the growth in the test on OVCAR-3 ovarian is -92.7% (active); with HS 578T breast, 47.5%; in the test with NCI/ADR-RES ovarian, 4.84% (active); with MDA-MB-435 melanoma, 6.16% (active); with SW-620 colon it was 0.239% (active); with MCF7 breast it was -22% (active). Moreover, the growth is -87.4% (active) in the test with HCT-116 colon, -91% (active) in the test on HCC-2998 colon and -75.8% (active) with KM12 colon.

Source of the values: PubChem BioAssay (NCI).
